A selection: hits, their analogues and other compounds. The true share with any hit is near 1.8%.
PME-1 primary: blocks human protein phosphatase methylesterase 1; inhibition, % at 5.9 µM; Q9Y570; recombinant PME-1, FP-Rh probe fluorescence polarization; AID 2130; 0.53% of 320,000 active;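 active = inhibition above the campaign mean of all compounds plus 3 SD, cut at about 26% in these data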;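 note: competitive labeling of PME-1 active site by serine hydrolase directed probe; 0% = PME-1 with DMSO and 100% = wells lacking PME-1 enzyme; inhibitors block probe labeling so polarization falls and inhibition rises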
Target sequence (Q9Y570 whole entry, looked up): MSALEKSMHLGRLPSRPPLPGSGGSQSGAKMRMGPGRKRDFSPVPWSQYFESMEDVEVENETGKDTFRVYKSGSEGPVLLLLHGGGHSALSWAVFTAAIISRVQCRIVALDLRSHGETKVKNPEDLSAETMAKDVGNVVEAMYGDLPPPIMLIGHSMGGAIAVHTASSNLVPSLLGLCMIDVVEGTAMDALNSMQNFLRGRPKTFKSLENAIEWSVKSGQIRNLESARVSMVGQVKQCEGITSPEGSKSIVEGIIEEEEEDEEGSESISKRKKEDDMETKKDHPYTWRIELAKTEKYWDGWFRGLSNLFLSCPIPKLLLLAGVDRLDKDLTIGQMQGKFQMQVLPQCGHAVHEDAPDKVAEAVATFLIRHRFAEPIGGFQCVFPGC
Fam108B counter: blocks mouse Fam108B hydrolase in RBBP9 counter-screen. inhibition, % at 9.51 µM. AID 1947. recombinant Fam108B, FP-Rh probe fluorescence polarization. 0.33% of 300,000 active;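 active = inhibition above the screen mean inhibition plus 3 SD, computed separately per campaign, cut at about 18% in these data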;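 note: inhibitors lower polarization as less probe binds the enzyme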
GSTO1 counter: counter-screen for RBBP9 inhibitors: inhibitors of human GSTO1; P78417; recombinant GSTO1, activity-based probe fluorescence polarization; inhibition, % at 5.96 µM; 1.1% of 300,000 active;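 active = inhibition above the campaign mean inhibition plus 3 SD, cut at about 35% in these data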;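 note: 0% = GSTO1-1 with DMSO and 100% = wells lacking GSTO1-1 enzyme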
LYPLA2 counter: counter-screen for PME1 inhibitors: inhibitors of human LYPLA2; O95372; recombinant LYPLA2, FP-Rh probe fluorescence polarization; inhibition, % at 5.9 µM; 0.38% of 320,000 active;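 active = inhibition above the screen-wide mean plus 3 SD, limit set per campaign, cut at about 26% in these data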;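 note: 0% = LYPLA2 with DMSO and 100% = wells lacking LYPLA2 enzyme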
PAD4 inh: inhibitors of human PAD4. Q9UM07. recombinant PAD4, RCA probe fluorescence polarization. inhibition, % at 6.36 µM. 0.41% of 330,000 active;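 active = percent inhibition above a cutoff equal to the mean of all tested compounds plus 3 SD, cut at about 15% in these data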;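 note: 0% = PAD4 with RCA probe and DMSO and 100% = probe without PAD4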
LYPLA1 counter: blocks human lysophospholipase 1, a PME1 counter-screen. recombinant LYPLA1, FP-Rh probe fluorescence polarization. 0.16% of 320,000 active. O75608. AID 2174. inhibition, % at 5.9 µM;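 active = inhibition above the mean of all tested compounds plus 3 SD, set per campaign, cut at about 14% in these data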;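 note: inhibitors block serine hydrolase probe labeling of LYPLA1 so polarization falls; 0% = enzyme with DMSO and 100% = wells lacking LYPLA1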
Target sequence (O75608 whole entry, looked up): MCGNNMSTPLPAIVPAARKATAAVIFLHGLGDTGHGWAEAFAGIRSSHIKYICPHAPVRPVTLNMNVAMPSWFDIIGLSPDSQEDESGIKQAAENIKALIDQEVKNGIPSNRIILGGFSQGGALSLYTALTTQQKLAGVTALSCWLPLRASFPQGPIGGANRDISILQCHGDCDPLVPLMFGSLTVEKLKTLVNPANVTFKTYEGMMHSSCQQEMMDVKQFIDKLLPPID
Fam108b confirm: confirmation of mouse Fam108b serine hydrolase inhibitors. shares compounds with Fam108B counter. recombinant Fam108b, FP-Rh probe fluorescence polarization. inhibition, % at 9.51 µM. 44% of 930 active;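 active = inhibition above a limit from the primary screen, the mean over all compounds plus 3 SD, cut at about 19% in these data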;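 note: 0% = median of active Fam108b wells and 100% = catalytically dead S170A mutant; inhibitors free the probe so polarization falls as inhibition rises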
Fam108b inh: mouse ABHD17B inhibition. shares compounds with Fam108B counter. recombinant Fam108b, gel-based ABPP, fluorophosphonate probe. inhibition, % at 20 µM. 44% of 260 active; in the data active = inhibition above about 40%
GSTO1 inh conf: GSTO1 (human) inhibition, confirmation; shares compounds with GSTO1 counter; recombinant GSTO1, probe fluorescence polarization; inhibition, % at 5.96 µM; 54% of 2,400 active; AID 2176;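 active = inhibition above the primary screen's cutoff, its mean inhibition plus 3 SD, cut at about 35% in these data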;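 note: loss of polarization as inhibitors block binding of rhodamine sulfonate ester activity probe; 0% = GSTO1 with DMSO and 100% = wells lacking GSTO1 enzyme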
LYPLA1 confirm: counter-screen for PME1 inhibitors: confirmation of human LYPLA1 inhibitors; shares compounds with LYPLA1 counter; recombinant LYPLA1, FP-Rh probe fluorescence polarization; inhibition, % at 5.9 µM; 69% of 480 active;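 active = mean inhibition across replicates above the hit cutoff set in the primary screen, cut at about 15% in these data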;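 note: loss of FP-Rh probe labeling of LYPLA1 seen as lower polarization; 0% = LYPLA1 with DMSO and 100% = wells lacking LYPLA1 enzyme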
LYPLA2 conf: counter-screen for PME1 inhibitors: confirmation of human LYPLA2 inhibitors; shares compounds with LYPLA2 counter; recombinant LYPLA2, FP-Rh probe fluorescence polarization; inhibition, % at 5.9 µM; 72% of 1,100 active; AID 2232;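 active = mean inhibition across replicates above the hit cutoff set in the primary screen, cut at about 26% in these data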;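 note: blocked labeling of the enzyme by serine hydrolase FP-Rh probe lowers polarization; 0% = enzyme with DMSO and 100% = wells lacking LYPLA2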
PAD4 FP conf: PAD4 (human) inhibition, confirmed; 28% of 1,200 active; AID 488796; recombinant PAD4, RCA probe fluorescence polarization; shares compounds with PAD4 inh; inhibition, % at 6.36 µM;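 active = mean inhibition across replicates above the hit cutoff set by the earlier primary screen, cut at about 15% in these data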;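 note: inhibitors block active-site labeling by the probe so polarization falls; 0% = PAD4 with probe and DMSO and 100% = probe without PAD4 enzyme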
* hit, by the source's call; x = no result given; + = active, no number.

SMILES	PME-1 primary	Fam108B counter	GSTO1 counter	LYPLA2 counter	PAD4 inh	LYPLA1 counter	Fam108b confirm	Fam108b inh	GSTO1 inh conf	LYPLA1 confirm	LYPLA2 conf	others
Cc1ccc(Cl)cc1NC1=C/C(=N\S(=O)(=O)c2cccs2)c2ccccc2C1=O	24	24*	74*	4	52*	0	20*	x	94*	x	x	PAD4 FP conf=54*
CC(C)(C)[C@@H]1CCC(=O)N(CC[C@H](Sc2ccc(Br)cc2)c2ccccc2)CC1	x	x	x	x	0	x	x	x	x	x	x
CCOc1ccc2c(c1)OC(c1ccc(OC)cc1)(C(F)(F)F)NC2=O (stereo unspecified)	5	4	-1	4	1	-1	x	x	x	x	x
Nc1cc(C(=O)O)c(N)c2c1C(=O)c1ccccc1C2=O	86*	73*	29	53*	4	36*	84*	40*	x	31*	45*
Cc1ccc2c(C)c(C(=O)N(C)C(C)c3ccon3)oc2c1C (stereo unspecified)	5	3	-2	0	2	2	x	x	x	x	x
CC(C)NC(=O)N(C)C[C@@H]1Oc2c(NC(=O)Nc3ccccc3)cccc2C(=O)N([C@H](C)CO)C[C@H]1C	x	x	x	x	1	x	x	x	x	x	x
CC(=O)Nc1ccc(Oc2ccc(S(=O)(=O)N3CCCC3)cn2)cc1	8	x	x	0	4	0	x	x	x	x	x
O=c1[nH]c(Nc2ccccc2)cc2ccccc12	9	24*	80*	7	65*	4	37*	0	47*	x	x	PAD4 FP conf=18*
CCOc1ccc(NC(=S)Nc2ccc3nsnc3c2)cc1	52*	80*	87*	90*	76*	66*	25*	x	81*	5	34*
COc1ccc(OC)c(CC(=O)Nc2cc(S(=O)(=O)N3CCCCC3)ccc2C)c1	17	x	x	1	-1	-3	x	x	x	x	x
O=C(CSc1c(F)c(F)cc(F)c1F)Nc1ccc(C2SCCS2)cc1	145*	137*	2	132*	0	105*	150*	0	x	0	0
O=C1c2ccccc2-c2onc3ccc(NCc4ccco4)c1c23	120*	107*	100*	118*	89*	98*	135*	30	53*	100*	121*
COc1cccc2c1C(=O)c1c(O)c3c(c(O)c1C2=O)C[C@](O)(C(C)=O)C[C@H]3O[C@@H]1C[C@@H](N)[C@@H](O)[C@@H](C)O1	51*	43*	48*	50*	73*	64*	42*	x	40*	64*	41*
CCn1c(CSc2nnc(-c3ccncc3)n2CCOC)nc2cc(C(=O)O)ccc21	32*	25*	20	39*	48*	31*	35*	25	x	34*	34*	PAD4 FP conf=58*
COc1ccc(OC)c(-c2c3cc(O)c(=O)cc-3oc3cc(O)c(O)cc23)c1	59*	73*	50*	77*	55*	85*	110*	x	73*	-22	-83	PAD4 FP conf=+
COc1ccc(C(=O)c2ccc3oc(-c4ccc(OC)cc4)c(-c4ccc(O)cc4)c3c2)cc1	x	x	x	x	1	x	x	x	x	x	x
O=C(CN1C(=O)C(=O)N(C2CCCC2)C1=O)Nc1ccc(Cl)cc1C(F)(F)F	6	x	x	4	4	1	x	x	x	x	x
Cc1nn(C)cc1CN(C)C(=O)c1nn2c(c1Cl)NC(c1cccs1)CC2C(F)(F)F (stereo unspecified)	-1	5	0	0	-4	-1	x	x	x	x	x
CCOc1cccc(/C=N/NC(=S)Nc2cc(S(=O)(=O)N3CCOCC3)ccc2N2CCOCC2)c1O	32*	18*	-66	34*	3	2	13	x	x	x	43*
Cn1c(=O)c(NCCc2ccccc2)c2c3c(cccc31)C(=O)c1ccccc1-2	191*	156*	156*	174*	151*	148*	178*	0	118*	130*	170*
CCn1c(CSc2nnc(-c3cccnc3)n2-c2ccccc2C)nc2cc(C(=O)O)ccc21	76*	69*	69*	80*	53*	77*	90*	0	59*	72*	72*
Cc1cccc(N2CCN(C(=O)c3ccc(NC(=O)CC4SC(N5CCCC5)=NC4=O)cc3)CC2)c1C (stereo unspecified)	x	x	x	x	1	x	x	x	x	x	x
O=C(CCNS(=O)(=O)c1ccccc1C(F)(F)F)NCCCc1ccccc1	5	x	x	3	2	-2	x	x	x	x	x
Cc1cc(O)c(C(C)C)cc1N=Cc1cc([N+](=O)[O-])ccc1O	-8	-3	27	1	4	-1	x	x	x	x	x
CC(=O)Oc1ccc2c(c1)Oc1cc(OC(C)=O)ccc1C21OC(=O)c2ccccc21	121*	107*	72*	119*	99*	106*	145*	0	84*	98*	121*	PAD4 FP conf=128*
SMILES	PME-1 primary	Fam108B counter	GSTO1 counter	LYPLA2 counter	PAD4 inh	LYPLA1 counter	Fam108b confirm	Fam108b inh	GSTO1 inh conf	LYPLA1 confirm	LYPLA2 conf	others
CCNc1ccccc1CP(=O)(c1ccccc1)c1ccccc1O (stereo unspecified)	70*	25*	87*	64*	11	51*	10	x	4	2	5
Cc1nn(-c2ccccc2)c(Cl)c1/C=N/Nc1ccc(S(=O)(=O)Nc2ccccc2C(=O)O)cc1[N+](=O)[O-]	51*	33*	4	28*	-3	1	51*	x	x	x	13
Cc1noc(/C=C/N(C)C)c1S(=O)(=O)N(C)Cc1ccc(F)cc1	1	1	3	-2	-1	-1	x	x	x	x	x
Cc1ccccc1N=Nc1c(C)[nH]n(C(N)=S)c1=O	-3	4	-4	3	-1	-2	x	x	x	x	x
O=S(=O)(NC1CC1)c1ccccc1	-7	-1	0	1	-2	-1	x	x	x	x	x
N#Cc1c(N2CCCC2)nc(N)c2c(N)nc(N3CCCC3)cc12	21	58*	93*	14	48*	7	126*	0	91*	x	x	PAD4 FP conf=43*
COc1ccccc1N(CC(=O)NC1CCCCC1)C(=O)CNC(=O)c1cccs1	0	0	-1	1	-3	-3	x	x	x	x	x
Cn1nc(-c2ccc(Cl)cc2)nc2c(=O)n(C)c(=O)nc1-2	37*	71*	91*	90*	75*	85*	73*	x	92*	85*	89*

Compound activity: PubChem, The Scripps Research Institute Molecular Screening Center
